Data published in PubChem BioAssay AID1031 (Columbia University Molecular Screening Center, 2008).
This is one part of the list. A number with no mark means an inactive call. No rule for the calls is given here.

Target: Tyrosine-protein phosphatase non-receptor type 22 (Homo sapiens) (UniProt Q9Y2R2)
Test: LYP phosphatase activation, single-dose recheck – biochemical, DiFMUP fluorescence, single concentration, confirmation (AID 1031)
Conditions: Recombinant LYP, at 2 µM, active compounds read high, zero set by plate's median compound well

Sequence of Tyrosine-protein phosphatase non-receptor type 22 (Homo sapiens) (Q9Y2R2 whole entry, looked up): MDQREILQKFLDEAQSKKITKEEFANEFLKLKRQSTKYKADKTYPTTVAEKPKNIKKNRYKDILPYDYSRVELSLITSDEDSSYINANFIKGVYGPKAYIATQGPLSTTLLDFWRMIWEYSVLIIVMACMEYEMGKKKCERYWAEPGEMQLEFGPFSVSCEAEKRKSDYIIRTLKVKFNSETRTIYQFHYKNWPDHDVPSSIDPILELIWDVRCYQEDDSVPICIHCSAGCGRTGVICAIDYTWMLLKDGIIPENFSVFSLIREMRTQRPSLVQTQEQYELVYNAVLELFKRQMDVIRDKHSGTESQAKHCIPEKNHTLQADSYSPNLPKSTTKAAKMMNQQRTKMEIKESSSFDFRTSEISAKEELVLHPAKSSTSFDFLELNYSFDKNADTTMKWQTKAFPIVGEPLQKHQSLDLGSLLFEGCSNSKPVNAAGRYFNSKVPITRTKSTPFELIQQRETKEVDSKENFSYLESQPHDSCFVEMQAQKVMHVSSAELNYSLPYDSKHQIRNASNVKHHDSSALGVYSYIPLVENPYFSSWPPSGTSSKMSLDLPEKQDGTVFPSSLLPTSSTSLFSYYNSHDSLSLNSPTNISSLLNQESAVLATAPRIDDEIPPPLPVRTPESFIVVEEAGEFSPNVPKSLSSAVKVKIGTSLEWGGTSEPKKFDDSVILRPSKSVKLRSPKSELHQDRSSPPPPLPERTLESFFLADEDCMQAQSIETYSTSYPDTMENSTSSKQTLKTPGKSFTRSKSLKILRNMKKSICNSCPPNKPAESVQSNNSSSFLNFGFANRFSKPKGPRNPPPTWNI

SMILES	activation [%]
Cc1ccccc1NC(=O)c1cc(S(=O)(=O)N2CCOCC2)cs1	-3.6
N#CCCn1ncc2ccccc21	5.5
